Source: PubChem (Johns Hopkins Ion Channel Center)
KCNQ2 pot: potentiators of rat KCNQ2 potassium channel; actives 0.54% (n = 310,000); CHO-K1 KCNQ2, FluxOR thallium flux fluorescence; stronger effect = higher value; AID 2239, 2010; B-score at 10 µM;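 active = fluorescence ratio B-score at least 3 SD of library B-scores, with initial fluorescence B-score within 3 of them, cut at about 5.3 in these data; same plate scores as AID 2156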;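 also: B-score of peak minus minimum over baseline fluorescence ratio after K+ and Tl+ stimulus; positive B-score means potentiation of KCNQ2 with more thallium influx and brighter signal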
KCNQ2 block: rat KCNQ2 potassium channel inhibitors, primary screen, cell-based, CHO-K1, FluxOR thallium flux, B-score | B-score at 10 µM | 20 min; stronger effect = lower value | actives 1.1% (n = 310,000);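 active = fluorescence ratio B-score at most minus 3 library SDs, with starting brightness B-score within 2 library SDs, cut at about -5.5 in these data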
KCNQ2 inh conf: rat KCNQ2 potassium channel inhibitors, confirmation, cell-based, thallium flux; shares compounds with KCNQ2 block; KCNQ2-expressing cells, inhibition; stronger effect = lower value; activity change, negative = inhibition, % at 10 µM; actives 57% (n = 1,000);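 also: 0% = vehicle wells and values are ratio percent relative to vehicle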
KCNQ1 spec: human KCNQ1 channel inhibition, counter-screen for KCNQ2 inhibitor project, cell-based, FluxOR thallium flux; shares compounds with KCNQ2 block; AID 493026, 2011; KCNQ1-expressing cells, FluxOR thallium flux fluorescence; stronger effect = lower value; activity change, negative = inhibition, % at 10 µM; actives 15% (n = 1,000);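 active = activity change at least 3 SD of negative controls below their mean in both duplicate wells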;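 also: CHO cells stably transfected with KCNQ1 and depolarized by potassium stimulus; peak minus minimum fluorescence over baseline after thallium addition; 0% = vehicle negative control and -100% = blank without thallium stimulus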
Target sequence (P51787 whole entry, looked up): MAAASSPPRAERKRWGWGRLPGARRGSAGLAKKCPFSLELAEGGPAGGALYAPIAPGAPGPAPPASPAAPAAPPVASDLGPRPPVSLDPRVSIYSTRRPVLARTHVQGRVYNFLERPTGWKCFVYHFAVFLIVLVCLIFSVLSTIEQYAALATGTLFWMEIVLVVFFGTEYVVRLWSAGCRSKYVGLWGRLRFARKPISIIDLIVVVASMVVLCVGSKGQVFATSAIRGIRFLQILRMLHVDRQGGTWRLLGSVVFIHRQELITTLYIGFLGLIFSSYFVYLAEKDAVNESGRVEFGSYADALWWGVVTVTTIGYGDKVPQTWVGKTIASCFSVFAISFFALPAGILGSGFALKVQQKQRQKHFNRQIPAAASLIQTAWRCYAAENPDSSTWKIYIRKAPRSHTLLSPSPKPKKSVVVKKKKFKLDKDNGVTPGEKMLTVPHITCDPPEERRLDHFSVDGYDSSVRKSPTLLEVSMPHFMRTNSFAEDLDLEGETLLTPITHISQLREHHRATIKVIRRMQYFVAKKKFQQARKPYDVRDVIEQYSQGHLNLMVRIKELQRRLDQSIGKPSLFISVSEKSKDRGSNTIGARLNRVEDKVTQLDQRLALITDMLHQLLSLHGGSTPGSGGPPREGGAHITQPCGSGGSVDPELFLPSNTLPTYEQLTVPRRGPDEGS
CHO parental ctr: thallium flux change in parental CHO cells, counter-screen for KCNQ2 inhibitor project; stronger effect = lower value; shares compounds with KCNQ2 block; activity change, % at 10 µM; actives 14% (n = 1,000);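 also: 0% = vehicle negative controls with stimulus buffer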
KCNQ2 inh confirm: rat KCNQ2 channel inhibitors, confirmation, cell-based, automated patch clamp, single concentration. KCNQ2-expressing cells, automated patch clamp current. shares compounds with KCNQ2 block. calls only at 10 µM. actives 49% (n = 550)
Numbers without * were called inactive; i = inactive; nt = no result shown; + = active, no number. Rows were chosen to be rich in hits. Some 1.6% of all compounds tested hit in one or more screens of this group. Unless noted, no rule for the calls is given here.

SMILES	KCNQ2 pot	KCNQ2 block	KCNQ2 inh conf	KCNQ1 spec	CHO parental ctr	others
O=C(NCCc1ccccc1)c1ccc2nc(-c3ccco3)c(-c3ccco3)nc2c1	0.57	i	nt	nt	nt
CCn1c(/C=C/c2ccccc2)nc2ccccc21	nt	i	nt	nt	nt
COc1cc(C)nc(NCc2ccccc2)n1	nt	i	nt	nt	nt
CC(C)(C)N1CC(c2nc3ccccc3n2Cc2ccc(Cl)cc2)CC1=O (centres undefined)	-7.1	-7.1*	-27%*	i	i	KCNQ2 inh confirm=+
O=C(COC(=O)c1cc(-c2ccco2)nc2ccccc12)NCc1ccccc1	-6.9	-6.9*	i	i	i
O=C1OCC(c2ccccc2)=C1c1ccccc1	1	i	nt	nt	nt
CCCN(CCC)CCCNC(=O)c1cc2c(=O)n(CC)c3ccccc3c2s1	nt	i	nt	nt	nt
COc1ccc(Cl)cc1C(=O)n1cnc2ccccc21	nt	i	nt	nt	nt
Cc1ccc(C(O)(c2ccccc2)c2ccccc2C(C)N(C)C)c(C)c1 (centres undefined)	-8.9	-8.9*	-31%*	i	i	KCNQ2 inh confirm=+
CCOC(=O)c1ccc(NC(=O)CSC2=NN3CCCC(=O)N=C3S2)cc1	nt	i	nt	nt	nt
CC(C(=O)Nc1ccc(Cl)cc1)N1C(=O)NC2(CCCC2)C1=O (centres undefined)	nt	i	nt	nt	nt
COc1ccccc1N1CCN(C(=O)c2cccc(N3C(=O)NC4CC3(C)Oc3ccccc34)c2)CC1 (centres undefined)	-7.7	-7.7*	i	i	i
CS(=O)(=O)N(Cc1ccco1)CC(O)Cn1c2ccccc2c2ccccc21 (centres undefined)	-8.2	-8.2*	-26%*	i	i	KCNQ2 inh confirm=+
CCC1(C(=O)c2ccccc2)C2c3cc(Br)ccc3OC(=O)C21C(=O)N1CCOCC1 (centres undefined)	-9.7	-9.7*	i	i	i
CC1(c2ccc(OC(F)F)cc2)NC(=O)N(CC(=O)Nc2cccc(F)c2)C1=O (centres undefined)	0.61	i	nt	nt	nt
Cc1c(O)ccc(NS(=O)(=O)c2ccccc2)c1C	nt	i	nt	nt	nt
CN=C(C)/C(C(=O)OC)=C(/O)c1c(F)cccc1F	0.09	i	nt	nt	nt
O=S(=O)(c1cccc2nonc12)N1CCCCC1	0.56	i	nt	nt	nt
COc1ccc(CCN=C(N)C(C)c2ccccc2)cc1OC (centres undefined)	0.65	i	nt	nt	nt
Cc1c(NC(=S)NC(=O)c2sc3ccccc3c2Cl)cccc1C(=O)O	0.24	i	nt	nt	nt
CCOc1ccc(S(=O)(=O)N2CCC(C(=O)NCCc3ccc(S(N)(=O)=O)cc3)CC2)cc1	1.2	i	nt	nt	nt
CCn1cnc2c1c(=O)n(Cc1csc(-c3ccccc3)n1)c(=O)n2Cc1ccccc1	-9.4	-9.4*	-16%*	i	i	KCNQ2 inh confirm=i
O=C(N1CCN(c2ccccc2F)CC1)C12CC3CC(CC(C3)C1)C2	-7.6	-7.6*	-26%*	i	i	KCNQ2 inh confirm=+
Cc1cc(C)c(S(=O)(=O)N(C)c2ccccc2)c(C)c1	-7.5	-7.5*	-31%*	i	i	KCNQ2 inh confirm=i
COC(=O)NN1C(=O)C(c2ccccc2)=C(c2ccc(Cl)cc2)C1=O	-8.8	-8.8*	i	i	i
SMILES	KCNQ2 pot	KCNQ2 block	KCNQ2 inh conf	KCNQ1 spec	CHO parental ctr	others
CC(C)Cc1ccc(S(=O)(=O)N2CCN(c3ccccn3)CC2)cc1	nt	i	nt	nt	nt
CC(C)C[C@H](NC(=O)N1CCn2c1nc1ccccc12)C(=O)N1CCCCC1	nt	i	nt	nt	nt
COc1ccc(OCC(=O)NC(=S)N2CCCc3ccccc32)cc1	nt	i	nt	nt	nt
CC(C)[C@H](NC(=O)[C@H]1N2C(=O)c3ccccc3C2SC1(C)C)C(=O)NCc1ccco1 (some centres undefined)	nt	i	nt	nt	nt
Cc1csc(SCC(=O)Nc2cc(S(=O)(=O)N(C)C)ccc2C)n1	0.45	i	nt	nt	nt
N#C/C(=C\c1ccc(F)c(Br)c1)C(=O)NC1CC1	nt	i	nt	nt	nt
CCOc1cc(CNC2CCCC2)ccc1OCc1ccccc1Cl	nt	i	nt	nt	nt
O=C1COc2ccc(C(=O)COc3ccc([N+](=O)[O-])cc3)cc2N1	nt	i	nt	nt	nt
COc1ccc(C(=O)NNC(=O)OC(C)(C)C)cc1	nt	i	nt	nt	nt
Cn1c(CC(=O)Nc2ccccc2F)nnc1SCC(=O)N1CCOCC1	0.17	i	nt	nt	nt
COC(=O)c1cn(NC(=O)c2cccc(N(C)C)c2)c(=O)c2ccccc12	-7.8	-7.8*	-45%*	-36%*	-30%*	KCNQ2 inh confirm=+
Cc1ccc(C(=O)c2c(NC(=O)c3ccccc3C)sc(C)c2C)cc1	-11	-11*	-28%*	i	i	KCNQ2 inh confirm=i
CCC(=O)c1ccc(OCC(=O)OCC(=O)NCC2CCCO2)cc1 (centres undefined)	nt	i	nt	nt	nt
O=C(CSCc1ccccc1)N1CCN(c2ccccc2)CC1	nt	i	nt	nt	nt
COc1ccc(NC(=O)COc2nc3ccccc3nc2N2CCOCC2)c(OC)c1	0.23	i	nt	nt	nt
COc1cc(/C=N/NC(=O)c2c(-c3ccccc3)noc2C)ccc1O	nt	i	nt	nt	nt
O=C(NCCc1ccccc1)c1oc2ccccc2c1COc1ccccc1	-9	-9*	-24%*	i	i	KCNQ2 inh confirm=i
CC(C)OC(=O)/C(=C\c1ccccc1)NC(=O)c1ccccc1	-5.6	-5.6*	nt	nt	nt
O=[N+]([O-])c1ccc(Nc2nc(NC3CCCCC3)nc(N3CCCC3)n2)cc1	1.3	i	nt	nt	nt
CCOC(=O)C1=NN(c2ccccc2)C2=NC(C)=C(C(=O)OC)C(c3cccs3)N12 (centres undefined)	nt	i	nt	nt	nt
Cc1ccc(-c2cc(-c3ccccc3)nc(Cl)n2)cc1	-8.3	-8.3*	i	i	i
COc1ccc(CNc2ncc(-c3ccccc3)n2C)c(OC)c1OC	0.9	i	nt	nt	nt
Fc1ccc(C(c2ccc(F)cc2)N2CCN(C/C=C/c3ccccc3)CC2)cc1	-8.6	-8.6*	i	i	i
COc1ccc(/C=C2/SC(=O)NC2=O)cc1	nt	i	nt	nt	nt
O=C(NCc1ccco1)c1csc(Nc2ccccc2Cl)n1	-8.3	-8.3*	i	i	i
NS(=O)(=O)c1ccc(CNC(=S)NCc2ccc(F)cc2)cc1	nt	i	nt	nt	nt
CN(c1ccc(OCC(=O)Nc2nc3ccccc3s2)cc1)S(=O)(=O)c1ccccc1	nt	i	nt	nt	nt
CCc1nc(Nc2ccc3c(c2)OCCO3)c2oc3ccccc3c2n1	nt	i	nt	nt	nt
C=CCn1c(=O)c(C(=O)NCCc2ccccc2)c(O)c2ccccc21	-6.9	-6.9*	i	i	i
Cc1cc(=O)[nH]c(SCC(=O)N2CCCCC2)n1	nt	i	nt	nt	nt
